Assay outcomes (PubChem BioAssay)
Shown are actives, neighbours in structure and some others; about 2.9% of the full set was active somewhere.
SNCA expr inhib = SNCA gene expression inhibition; HEK-293 SNCA-luciferase knock-in, luminescence, 24 h; Potency, µM (highest dose often 57.2 µM), usual class: inhibitors; 0.17% of 140,000 active; note: nearly all actives have a fitted effect of over 45% in size
IP6K1 inh = inhibitors of human IP6K1 | 0.81% of 140,000 active | Q92551 | IP6K1 kinase, ADP-Glo luminescence, 2 h; hits give low values | activity change, % (series mostly up to about 58 µM); in the data active = activity change below about -25%
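ADP-Glo luminescence measures ADP made by human IP6K1 during a 2 h RT reaction with ATP/IP6 (mix at 1.3 mM/130 uM); top library doses 57.5 and 19.1 uM final.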
KDM5B inhibitor = blocks human KDM5B histone demethylase activity; Potency, µM (titrated, usually from 57.7 µM), usual class: inhibitors; 2.6% of 220,000 active; KDM5B demethylase, FDH-coupled NADH fluorescence (FDH is formaldehyde dehydrogenase); note: nearly all actives have a fitted effect of over 70% in size
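Coupled FDH/NAD⁺ fluorescence readout. KDM5BΔAP 200 nM final; compound titration, 10 min RT preincubation; substrate mix 12.5 µM H3K4me3, 25 µM 2-OG, 50 µM Fe(II), 100 µM ascorbate, 0.25 mM NAD⁺, 0.25 U/mL FDH; ΔRFU over 30 min.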
SNCA viab count = cell viability loss counter-screen; HEK-293-SNCA-luc viability, GF-AFC fluorescence, 24 h; Potency, µM (series often up to 57.1 µM), hits mostly cytotoxic; 0.12% of 150,000 active; note: nearly all actives have a fitted effect of over 30% in size
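HEK-293-SNCA-luc cells (1500/well) plated 24 h, then exposed 24 h to a dilution series; GF-AFC added 30 min at 37C, fluorescence 405/540 nm; normalised to medium-only and DMSO wells, Hill fit.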
Hits are given with their value. Unless noted, calls come from the whole dose curve; as a rule, active = well fitted curve in the direction sought with a large enough effect; inconclusive = small, poorly fitted or top-dose-only effect, or another doubt; inactive = no such curve, though single readings can be large; an effect the other way counts as inactive or inconclusive.

`COc1ccc2nc(NC(=O)c3cc(-c4ccc(C)c(F)c4)on3)sc2c1` gave KDM5B inhibitor inactive.
Screening COc1ccc(CNC(=O)C2(c3ccc(NC(C)=O)cc3)CCCCC2)cc1OC returned SNCA expr inhib inactive, IP6K1 inh inactive, KDM5B inhibitor inactive and SNCA viab count inactive.
C/C=C/Cn1c(SCCO)nc2c1c(=O)[nH]c(=O)n2C was read as KDM5B inhibitor inactive.
For COc1ccc(C2(C(=O)NC3CCCN(c4ncccn4)C3)CC2)cc1 (centres undefined) the results were SNCA expr inhib inactive, IP6K1 inh inactive, KDM5B inhibitor 22µM and SNCA viab count inactive.
`CC(Sc1ccccc1Cl)C(=O)NCCC(=O)N1CCCCC1` (centres undefined) gave KDM5B inhibitor inactive.
For COc1ccc2c(c1)CCCN2C1CNC1 the results were SNCA expr inhib inactive, IP6K1 inh inactive, KDM5B inhibitor 126µM and SNCA viab count inactive.
`O=C(NCc1nnc2ccc(-c3ccccc3)nn12)c1cccc(C(F)(F)F)c1` gave SNCA expr inhib inactive, IP6K1 inh inactive, KDM5B inhibitor 31.6µM and SNCA viab count inactive.
For O=C(Nc1cccc(F)c1)N1C[C@@H]2C[C@H](C1)c1ccc(-c3cccc(C(F)(F)F)c3)c(=O)n1C2 the results were SNCA expr inhib inactive, IP6K1 inh inactive, KDM5B inhibitor 28.2µM and SNCA viab count inactive.
`CN1CC(=O)N(C2CCC2)Cc2c(NCCc3ccc(Cl)cc3)ncnc21` gave SNCA expr inhib inactive, IP6K1 inh inactive, KDM5B inhibitor inactive and SNCA viab count inactive.
For CCC(COC)NC(=O)c1c(C)noc1-c1cc(OC)c(OC)c(OC)c1 (centres undefined) the results were SNCA expr inhib inactive, IP6K1 inh inactive, KDM5B inhibitor 28µM and SNCA viab count inactive.
CN1CCCC(CN(C)C(=O)c2cc(-c3cnn(CCO)c3)nc3ccccc23)C1 (centres undefined) was read as SNCA expr inhib inactive, IP6K1 inh inactive, KDM5B inhibitor 31.6µM and SNCA viab count inactive.
COCCNC[C@@H]1C=C(C)[C@H](Cc2nnc(-c3ccc(N(C)C)cc3)o2)C[C@H]1C(C)C was read as SNCA expr inhib inactive, IP6K1 inh inactive, KDM5B inhibitor 28µM and SNCA viab count inconclusive.
For COc1nccnc1NC1CCN(C(=O)NC2CCCC2)CC1 the results were SNCA expr inhib inactive, IP6K1 inh inactive, KDM5B inhibitor 28µM and SNCA viab count inactive.
`COc1ccc(-c2cc3c(ccn3Cc3ccncc3)c(N3CCOCC3)n2)cn1` gave SNCA expr inhib inactive, IP6K1 inh inactive, KDM5B inhibitor inconclusive and SNCA viab count inactive.
`C[N+](CCOCc1ccccc1)(CCOCc1ccccc1)CCOCc1ccccc1` gave KDM5B inhibitor inactive.
For COc1cc(-c2onc(C)c2C(=O)NCCSC)cc(OC)c1OC the results were SNCA expr inhib inactive, IP6K1 inh inactive, KDM5B inhibitor 32µM and SNCA viab count inactive.
CCc1nc2c(=O)n(CC(=O)N3CCN(c4cccc(C)c4C)CC3)nc(C)c2s1 was read as SNCA expr inhib inactive, IP6K1 inh inactive, KDM5B inhibitor inactive and SNCA viab count inactive.
Screening COCCn1ccc2c(C3=CCOCC3)nc(-c3ccc4cn[nH]c4c3)cc21 returned SNCA expr inhib inactive, IP6K1 inh inactive, KDM5B inhibitor 40µM and SNCA viab count inactive.
O=C(C1CCC1)N1CCCC(Nc2ccc(F)cc2)C1 (centres undefined) was read as SNCA expr inhib inactive, IP6K1 inh inactive, KDM5B inhibitor inactive and SNCA viab count inactive.
For COCCN1Cc2ccc(Nc3ccc(OC)cc3)nc2C(C)(C(=O)NC(C)C)C1 (centres undefined) the results were SNCA expr inhib inactive, IP6K1 inh inactive, KDM5B inhibitor inactive and SNCA viab count inactive.
For Cc1ccc(NC(=O)CCOc2ccccc2)cc1 the results were SNCA expr inhib inactive, IP6K1 inh inactive, KDM5B inhibitor inactive and SNCA viab count inactive.
`COc1ccc(-c2nc(C)nc3c2CCC3)c2ccc(C)nc12` gave SNCA expr inhib inactive, IP6K1 inh inactive, KDM5B inhibitor 28.2µM and SNCA viab count inactive.
`CC1(O)CCCN(c2ccc(-c3nc(CCCc4ccccc4)no3)cn2)C1` (centres undefined) gave SNCA expr inhib inactive, IP6K1 inh inactive, KDM5B inhibitor 22µM and SNCA viab count inactive.
COc1ccc(Cl)cc1NC(=O)N(C)CCc1noc(C(=O)NCc2ccccc2)n1 was read as KDM5B inhibitor inactive.
Cc1cccc(CC(=O)NC2CCN(c3cc(-c4cccs4)[nH]n3)C2)c1 (centres undefined) was read as SNCA expr inhib inactive, IP6K1 inh inactive, KDM5B inhibitor inconclusive and SNCA viab count inactive.
Screening COCc1cccc(-c2n[nH]c3c2CC(=O)N(CC2CC2)C3)c1 returned SNCA expr inhib inactive, IP6K1 inh inactive, KDM5B inhibitor inactive and SNCA viab count inactive.
For Cc1cc(C[C@@H]2COC[C@@H]2NC(=O)c2cnn3ccccc23)on1 the results were SNCA expr inhib inactive, IP6K1 inh inactive, KDM5B inhibitor 28.2µM and SNCA viab count inactive.
Screening COc1ccc(Cl)cc1C(=O)NCc1nnc2ccc(-c3ccc(C)c(C)c3)nn12 returned SNCA expr inhib inactive, IP6K1 inh inactive, KDM5B inhibitor 32µM and SNCA viab count inactive.
`CN(C)Cc1nnc(C2CC(Nc3cncc(C(=O)N(C)C)n3)C2)n1C` (centres undefined) gave SNCA expr inhib inactive, IP6K1 inh inactive, KDM5B inhibitor 28.2µM and SNCA viab count inactive.
For COC(=O)[C@@H]1Cc2c([nH]c3ccccc23)[C@H]2C[C@@H](NCCNC(C)=O)C[C@@H](c3ccc(C)cc3)N21 the results were SNCA expr inhib inactive, IP6K1 inh inactive, KDM5B inhibitor 28.2µM and SNCA viab count inactive.
For COc1ccc(-c2noc([C@@H]3C[C@H](NCc4ccc(S(C)(=O)=O)cc4)CN3C)n2)cc1 the results were SNCA expr inhib inactive, IP6K1 inh inactive, KDM5B inhibitor inactive and SNCA viab count inactive.
CCc1noc(-c2cccn3c(CNC(=O)Cc4ccc(Cl)cc4)nnc23)n1 was read as SNCA expr inhib inactive, IP6K1 inh inactive, KDM5B inhibitor 25µM and SNCA viab count inactive.
For O=C(c1cc2c(s1)CN(C1CCCC1)C2)N1CCCN(c2ncccn2)CC1 the results were SNCA expr inhib inactive, IP6K1 inh inactive, KDM5B inhibitor 6.3µM and SNCA viab count inactive.
Screening Cc1cc(C)cc(C(=O)N2CCN(Cc3cccc4cccnc34)CC2)c1 returned KDM5B inhibitor inactive.
`CCn1nccc1C(=O)N1[C@@H]2CC[C@H]1CC(NC(=O)c1cnc(C)cn1)C2` (some centres undefined) gave SNCA expr inhib inactive, IP6K1 inh inactive, KDM5B inhibitor inactive and SNCA viab count inactive.
`CC(C)C(=O)Nc1ccc(C2(C(=O)N3CCCCC3)CCCCC2)cc1` gave SNCA expr inhib inactive, IP6K1 inh inactive, KDM5B inhibitor inactive and SNCA viab count inactive.
